Assay results as given in PubChem BioAssay (NCI).
Values joined by “and” are separate entries in the source; they are usually repeats but may differ in a detail not shown here. Equal values may be shown once. This is part of a sample that, as a whole, favours compounds with a hit. Of some 79,000 tested, about 15% had one in any assay. Unmarked numbers belong to inactive results. Active and inactive are the calls of the source. No stated cut-off is given here; in the data, active means growth inhibition above about 70%; inactive means the rest.

Experiments:
[1] = NCI Yeast Anticancer Drug Screen. Data for the rad50 strain (AID 155);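 further: 0% = growth of vehicle-only cultures of the same strain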; conditions: S. cerevisiae rad50 strain growth inhibition; at 50.0 µM; stronger effect = higher value
Outline: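 Inhibition values express reduced yeast growth in compound-treated cultures relative to vehicle-treated controls.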

[2] = NCI Yeast Anticancer Drug Screen. Data for the mec2-1 strain (AID 157); conditions: S. cerevisiae mec2-1 strain, at 50.0 µM, stronger effect = higher value
Outline: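 Using mec2-1 yeast: add compound, measure growth, express inhibition versus vehicle-treated cultures.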

[3] = NCI Yeast Anticancer Drug Screen. Data for the sgs1 mgt1 strain (AID 161);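 further: 0% = growth of cultures given vehicle only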; conditions: S. cerevisiae sgs1 mgt1 strain, at 50.0 µM, stronger effect = higher value
Outline: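 Compounds are added to genetically altered yeast, and growth is compared with cultures given vehicle alone to give percent inhibition.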

[4] = NCI Yeast Anticancer Drug Screen. Data for the cln2 rad14 strain (AID 165);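 further: 0% = growth equal to vehicle treated cultures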; conditions: S. cerevisiae cln2 rad14 strain, at 50.0 µM, stronger effect = higher value
Outline: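 Yeast strain cln2 rad14, bearing defects in cell cycle control and DNA repair, serves as the test system; values reflect growth inhibition compared with vehicle.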

[5] = NCI Yeast Anticancer Drug Screen. Data for the bub3 strain (AID 167); conditions: S. cerevisiae bub3 mutant strain, at 50.0 µM, stronger effect = higher value
Outline: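 Steps: expose the mutant yeast strain to compound; grow alongside vehicle-treated cultures; measure growth; express inhibition against the vehicle cultures.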

[6] = NCI Yeast Anticancer Drug Screen. Data for the mlh1 rad18 strain (AID 175); conditions: S. cerevisiae mlh1 rad18 strain growth inhibition; at 50.0 µM; stronger effect = higher value
Outline: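 Steps: expose repair-defective yeast to compound; measure growth; express inhibition against vehicle-treated controls.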

Compound	growth inhibition [1]	growth inhibition [2]	growth inhibition [3]	growth inhibition [4]	growth inhibition [5]	growth inhibition [6]
CCOC(=O)CC(=O)C(F)(F)F.CCOC(=O)CC(=O)C(F)(F)F.[Ni]	-21%	14.4%	-12.2%	24.4%	12.6%	-0.95%
CC1C2Cc3ccc(O)cc3C1(C)CCN2CCC(=O)c1ccccc1 (centres undefined)	-8.85%	1.4%	-7.3%	18.2%	5.6%	9.55%
COc1ccc2c(c1)-c1c(ccc(OC)c1OC(=O)C(=O)c1ccccc1)CC(Cl)N(C)CC2.[O]=[Cr](=[O])([OH])[OH] (centres undefined)	-18.3%	-0.55%	-19.5%	-17%	-1.3%	-1.25%
CC(=O)OC1=CCC2(C)C(CCC3C4CCC(OC(C)=O)C4(C)CCC32)C1=O (centres undefined)	87.5% (active)	79.4% (active)	87.5% (active)	72.3% (active)	73.5% (active)	85.3% (active)
COc1ccc(CCNCc2ccc3ccccc3n2)cc1OC	-0.35%	-10.5%	7.2%	-16.4%	-11.5%	7.5%
Cc1nc([N+](=O)[O-])c([N+](=O)[O-])n1CC(O)CCl (centres undefined)	3.85%	-12.4%	4.2%	14.9%	-28.1%	20.4%
O=C(O)C(CSC(c1ccccc1)(c1ccccc1)c1ccccc1)N=Cc1cccs1 (centres undefined)	-8%	-1.65%	-1.95%	-33.9%	43.3%	-18.2%
CCOP(=O)(OCC)/C(C#N)=C/c1cn(C)cn1	-3.35%	1.95%	-5.95%	-16.1%	-4.65%	-21.8%
NC(CSC(c1ccccc1)c1ccccc1)C(=O)O (centres undefined)	6.3%	0%	3.35%	5%	13.4%	3.5%
O=C(NC(CSC(c1ccccc1)(c1ccccc1)c1ccccc1)C(=O)O)OCc1ccccc1 (centres undefined)	63.7%	99.5% (active)	98.5% (active)	51.9%	47.6%	58.8%
CC(C)N(C#N)C(C)C	16.6%	-0.75%	1.85%	9.6%	0.25%	6.25%
CCOP(=O)(CC(=O)c1ccccc1)OCC	10.1%	1.25%	-18.1%	0.6%	-1.45%	20.8%
O=C(O)CC(=O)O.[Ti].[c-]1[c-][c-][cH-][c-]1.[c-]1[c-][c-][cH-][c-]1	-12.4%	-5.75%	-6.8%	-51.6%	0.2%	-0.95%
CC(=O)[CH-]C(C)=O.CC(=O)[CH-]C(C)=O.CC(=O)[CH-]C(C)=O.[Ga+3]	28.6%	13.9%	15.3%	42.6%	31.1%	18.6%
ClC1CC2OC(Cl)CC2O1 (centres undefined)	5.2%	1.05%	-19.1%	-20.9%	0.4%	1.15%
CC(=O)C(C(C)=O)C(=O)c1ccc([N+](=O)[O-])cc1.[Cr]	-23.5%	9.5%	6.3%	-55.5%	28.5%	23.2%
CCCC(=O)OCC[N+](C)(C)C	-1.35% and 12.7%	-21.9% and -18.6%	-10.7% and 25.4%	18.9% and 5.95%	-12.1% and 6.6%	4.05% and 18.2%
C/C=N/Nc1ccc([N+](=O)[O-])cc1[N+](=O)[O-]	10.5%	-6.35%	-11.8%	-14.9%	3.3%	16.8%
NC(N)=NCCN=C(N)N	-2.7%	-30.1%	-29.6%	-24.1%	-53.2%	-9.15%
CCOP(=O)(CCC[N+](=O)[O-])OCC	-12.1%	-11.9%	-18.7%	-15.8%	1.35%	-7.65%

Compound	growth inhibition [1]	growth inhibition [2]	growth inhibition [3]	growth inhibition [4]	growth inhibition [5]	growth inhibition [6]
CC(C)(Cl)[N+](=O)[O-]	-3.35%	-13.3%	6.65%	-1.7%	-5.45%	16.6%
CCN(CC)C(=O)N1CN(c2ccccc2)C2(CCN(CCCC3(c4ccc(F)cc4)OCCO3)CC2)C1=O	24.7%	24.1%	48%	19.7%	23.8%	49.9%
CCCCCOP(=O)(OCCCCC)C(=O)Nc1ccc([N+](=O)[O-])cc1	-12.9%	4.85%	-5.25%	-3.2%	-1.8%	10.9%
CCCCC(CC)C(=O)NC(N)=O (centres undefined)	6.7%	-20.1%	-5.35%	-22.4%	-12.2%	4.1%
NCCN.O=C([O-])C(=O)[O-].O=C([O-])C(=O)[O-].[Co+3].[K+]	0.2%	-8.5%	10.2%	16.8%	5.1%	-2.4%
Cc1c(Cl)cccc1NC(=O)C(=O)C1C(=O)NC(=O)NC1=O	-10.8%	-10.8%	-13.8%	-6%	-17.8%	-17.9%
NCCc1cc2c3c(c1)CCCN3CCC2	96.5% (active)	96.5% (active)	94.5% (active)	88.7% (active)	94.9% (active)	98.2% (active)
O=NNc1ccc2ccccc2n1	-17.1%	23.5%	-2%	14.6%	3.2%	-6.95%
C=CC(C)(C)C12CC3C(=O)N/C(=C\c4cnc[nH]4)C(=O)N3C1Nc1ccccc12 (centres undefined)	-33.4%	-11%	8.15%	1.45%	-6.3%	-14.8%
CCCCSCCC(N)P(=O)(O)O (centres undefined)	-68.8%	-62.4%	-42.4%	2.8%	-15.2%	-44.1%
[N-]=[N+]=Nc1nc2ccccc2c(N=[N+]=[N-])c1Cl	6.85%	-6.7%	5.6%	31.9%	5.45%	9.45%
CC(C)OP(=O)(OC(C)C)C(C(F)(F)F)C(F)(F)F	-3.65%	9.65%	19%	45.9%	10.6%	-23.1%
CCN1CCC2(CC1)COCc1ccccc12	18.3%	7.8%	16.4%	4.15%	3.15%	29.6%
O=NN(CS(=O)(=O)O)c1ccccc1	-5.9%	-3.05%	-1.6%	-29.2%	6.4%	0.4%
CC(=S)N=Cc1c(O)[nH]c(=O)[nH]c1=O	-6.2%	-6.8%	-10.2%	21.6%	-7.55%	9.55%
Oc1cccc2cccnc12.[Cr]	6%	-0.65%	-7.65%	-7%	-16.9%	-9.65%
c1ccc(-c2ccc([As](c3ccccc3)c3ccccc3)cc2)cc1	11.4%	4.5%	19.6%	3.85%	7.6%	11.8%
O=C1NC2(CCCCC2)C(=O)N1CCCCCN(CCCl)CCCl	22.8%	18.4%	2.1%	-25.4%	-9.75%	-0.3%
COc1nc2ccccc2nc1N1CC1	-3.25%	-31%	-15%	6.9%	-24.6%	-1.65%
